A number with no mark means an inactive call. Activity calls are given as the source filed them.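 Rule for the calls: active = two or more serine hydrolases at least half inhibited, plus every target band half blocked in a general-probe test; inactive = under two enzymes half blocked, or any target band not.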
Assay: general off-target profile by competitive ABPP – fluorescence, gel-based ABPP, powder samples, selectivity assay for PAFAH2 inhibitor project, late-stage follow-up (AID 504527)
Conditions: BW5147 murine T-cell proteome, FP-Rh fluorescence, competitor test compound, probe FP-Rh, at 20 µM, active compounds read high
For `C#CCOCCOCCOCCN(Cc1ccccc1)C(=O)n1ncc(-c2ccccc2)n1`, the number of serine hydrolases inhibited >=50% was 8 (active).
Work on `C#CCOCCOCCOCCN(Cc1ccccc1)C(=O)n1ccnc1` yielded a number of serine hydrolases inhibited >=50% of 0.
`C#CCOCCOCCOCCN(Cc1ccccc1)C(=O)Oc1ccc([N+](=O)[O-])cc1` gave a number of serine hydrolases inhibited >=50% of 1.
In the case of `C#CCOCCOCCOCCN(Cc1ccccc1)C(=O)n1nc2cccnc2n1`, the number of serine hydrolases inhibited >=50% is reported as 7 (active).
With `C#CCOCCOCCOCCN(Cc1ccccc1)C(=O)n1nccn1` the number of serine hydrolases inhibited >=50% was 5 (active).

— PubChem BioAssay AID504527 (The Scripps Research Institute Molecular Screening Center, 2011)
